ALDH1A1 inh = blocks purified human ALDH1A1 activity. P00352. Purified ALDH1A1, NADH fluorescence, propionaldehyde substrate. Potency, µM (series often up to 75.3 µM), without a hit: at the highest dose activity, negative = inhibition, hits mostly inhibitors. 220,000 compounds, 7.3% hits; active = well fitted inhibition curve with a large enough effect, not every such curve was filed as active; inconclusive = small, poorly fitted or top-dose-only effect, or another doubt; inactive = no such curve, though single readings can be large or run the other way;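 note: potency is the fitted concentration of half-maximal effect; plate controls were no enzyme wells and a reference inhibitor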
Target sequence (P00352 whole entry, looked up): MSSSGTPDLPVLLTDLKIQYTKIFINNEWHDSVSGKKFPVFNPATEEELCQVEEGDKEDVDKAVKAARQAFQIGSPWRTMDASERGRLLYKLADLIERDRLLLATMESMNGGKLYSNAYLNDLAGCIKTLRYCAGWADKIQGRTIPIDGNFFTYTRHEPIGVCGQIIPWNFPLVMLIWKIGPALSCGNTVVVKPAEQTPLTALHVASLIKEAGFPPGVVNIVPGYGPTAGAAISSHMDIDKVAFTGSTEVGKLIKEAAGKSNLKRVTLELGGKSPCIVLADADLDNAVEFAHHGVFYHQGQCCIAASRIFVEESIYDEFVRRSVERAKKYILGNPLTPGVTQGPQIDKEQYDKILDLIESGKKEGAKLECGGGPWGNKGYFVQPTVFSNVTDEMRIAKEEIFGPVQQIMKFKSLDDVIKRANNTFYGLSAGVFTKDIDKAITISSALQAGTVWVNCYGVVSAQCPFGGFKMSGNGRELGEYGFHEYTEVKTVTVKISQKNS
HPGD inh = inhibitors of human 15-hydroxyprostaglandin dehydrogenase (HPGD). P15428. purified HPGD, NADH fluorescence kinetic, PGE2 substrate. Potency, µM, inactives show top-dose activity change, negative = inhibition, usual class: inhibitors. 150,000 compounds, 4.3% hits. AID 894; active = well fitted inhibition curve with a large enough effect, not every such curve was filed as active; inconclusive = small, poorly fitted or top-dose-only effect, or another doubt; inactive = no such curve, though single readings can be large or run the other way; note: potency is the fitted concentration of half-maximal effect; % is set by controls: 0 for no effect and ±100 for the full control effect
Target sequence (P15428 whole entry, looked up): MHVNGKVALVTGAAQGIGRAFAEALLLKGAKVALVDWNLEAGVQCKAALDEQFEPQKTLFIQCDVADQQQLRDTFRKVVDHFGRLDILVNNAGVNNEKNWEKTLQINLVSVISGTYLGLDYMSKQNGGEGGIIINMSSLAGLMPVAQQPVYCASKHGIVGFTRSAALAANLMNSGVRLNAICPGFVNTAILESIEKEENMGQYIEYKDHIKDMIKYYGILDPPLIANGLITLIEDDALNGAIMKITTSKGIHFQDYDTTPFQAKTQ
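NADH formation kinetics: reaction with 30 uM PGE2 and 1 mM NAD+ (final), 20 nM enzyme, Tris-HCl pH 8 with Tween 20, after 15 min compound preincubation at room temperature. Fluorescence change, last versus first of five reads.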
HTT ATP protect = cytoprotection in Huntington HTT-Q103 PC12 cell model; PC12 HTT-Q103 induced, cytoprotection, ATP luminescence, 40 h; Potency, µM (doses to about 56.4 µM), for inactives: cytoprotection (ATP increase), usual class: activators; 230,000 compounds, 0.14% hits; note: potency is the fitted concentration of half-maximal effect; % of control where 0% means no effect; nearly all actives have a fitted effect of over 45% in size
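PC12 cells with ecdysone-inducible HTT exon 1 Q103-GFP, induced with 100 nM tebufenozide and co-treated with library compounds in a dose series (1536-well, 1500 cells/well). Cytoprotection read as ATP content by ATPlite luminescence.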
HTT aggregate = reduces HttQ103-GFP aggregates in PC12 cells; AID 1688; Potency, µM (series often up to 46.1 µM), inactives show at the top dose activity change, negative = inhibition, hits mostly inhibitors; 220,000 compounds, 1.1% hits; PC12 HttQ103-GFP aggregates, Acumen cytometry, 40 h; note: potency is the fitted concentration of half-maximal effect; % is set by controls: 0 for no effect and ±100 for the full control effect; nearly all actives have a fitted effect of over 60% in size
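Using laser scanning cytometry, GFP-positive aggregates were counted after lysis of PC12 cells induced with 100 nM tebufenozide to express HTT exon 1 Q103–GFP. Compounds were tested in titration.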
IMPase Li inh = cell-permeable IMPase inhibitors with lithium potentiation. CHO-M1 cells, IP1 TR-FRET (IP-One), carbachol + lithium. AID 1457. 210,000 compounds, 0.35% hits. Potency, µM (highest dose often 59.4 µM), inactives show at the highest dose activity, negative = IMPase inhibition, actives largely listed as inhibitors;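 note: IP1 builds up when IMPase is blocked and the TR-FRET signal falls; potency is the fitted concentration of half-maximal effect; plate controls were basal vehicle for no effect and high inhibitor control for full effect; nearly all actives have a fitted effect of over 50% in size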
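Test compounds were applied to CHO-M1 cells previously cultured for 16–30 h at 2000 per well. A small lithium amount accompanied them; after 30 min at 37C, IP1 was quantified by TR-FRET.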
IMPase cell inh = IMPase inhibition in cells. CHO-M1 cells, IP1 accumulation, HTRF TR-FRET ratio. P97697. inhibition (IP1 accumulation), % at 46.1 µM. 120,000 tested, under 10 active; active = well fitted curve in the direction sought with a large enough effect in the signal ratio, not every such curve was filed as active; inconclusive = small, poorly fitted or top-dose-only effect, or a change in a side signal; inactive = no such curve, though single readings can be large or run the other way; the % refers to the signal ratio;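 note: cells stimulated with carbachol in lithium chloride buffer; plate controls were DMSO basal wells for no effect and reference inhibitor wells for full effect; higher means more IMPase inhibition seen as more IP1 and lower FRET ratio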
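Measured: the HTRF emission ratio (665/620 nm) plus the 620 nm donor channel, each fitted to the Hill equation to give AC50. Cells were CHO-M1 given compounds up to 46 uM and a 30 min carbachol stimulation at 37C.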
Active calls of the source: *; ! = a repeat was not active; [ ] = dose if it differs, or a comment. Shown are actives, neighbours in structure and some others; about 9.4% of the full set was active somewhere. Unless noted, calls come from the whole dose curve; as a rule, active = well fitted curve in the direction sought with a large enough effect; inconclusive = small, poorly fitted or top-dose-only effect, or another doubt; inactive = no such curve, though single readings can be large; an effect the other way counts as inactive or inconclusive.

For Cc1cccc(N(Cc2ccccc2)C(=O)CCl)c1 the results were ALDH1A1 inh 0.28µM*, HTT aggregate inconclusive and IMPase Li inh 11%.
`Cc1ccc(NCc2ccccc2-c2nnc(-c3ccccc3Cl)o2)c(C)c1` gave IMPase cell inh 1.
Cn1cnc([N+](=O)[O-])c1SCC(=O)O was read as ALDH1A1 inh -7%[13.5 µM], HPGD inh -5%, HTT ATP protect -20%[10 µM] and IMPase Li inh -4%.
For CCOC(=O)c1oc2cc(O)c(CC)cc2c(=O)c1-c1cscn1 the results were ALDH1A1 inh -13%, HTT ATP protect -34%, HTT aggregate -5% and IMPase Li inh 8%.
`CC(C)N(C(=O)CSc1nc2ccccc2n1Cc1ccc(F)cc1)C(C)C` gave ALDH1A1 inh 25µM*, HPGD inh -12%, HTT ATP protect -15%[10 µM], HTT aggregate -19%, IMPase Li inh 15% and IMPase cell inh 20.
For COc1ccc2cc(C(C)CO)ccc2c1 (stereo not drawn) the results were ALDH1A1 inh -7%, HPGD inh -8%, HTT ATP protect 1%, HTT aggregate 8% and IMPase Li inh -6%.
CCC(C)O (stereo not drawn) was read as ALDH1A1 inh 5%, HPGD inh -7%, HTT ATP protect 13% and IMPase Li inh 15%.
`CCCCC1=CC2=C(c3ccco3)C(=O)C(C)(OC(=O)c3ccc(OC)cc3)C(=O)C2=CN1CCc1c[nH]c2ccccc12` (stereo not drawn) gave ALDH1A1 inh 11%[13.5 µM], HPGD inh -5%, HTT ATP protect 11%[10 µM] and IMPase Li inh -5%.
For COc1ccccc1CN1CCN(C(=O)c2ccncc2)CC1 the results were ALDH1A1 inh inconclusive, HPGD inh -8%, HTT ATP protect -7%, HTT aggregate inconclusive, IMPase Li inh 11%[38.3 µM] and IMPase cell inh 3.
CCC1CCc2c(sc(NC(=O)C3CC=CCC3C(=O)O)c2C#N)C1 (stereo not drawn) was read as ALDH1A1 inh 1.8µM*, HPGD inh 32µM*, HTT aggregate -14% and IMPase Li inh -6%.
CC(=O)N(C1=C(O)c2ccccc2C(=O)C1=O)C1CCCCC1 was read as ALDH1A1 inh 10µM*, HPGD inh -26%, HTT ATP protect -13%, HTT aggregate -15%, IMPase Li inh 22%[38.3 µM] and IMPase cell inh 2.
`COC(=O)c1ccccc1NC(=O)CCS(=O)(=O)c1ccc(Br)cc1` gave ALDH1A1 inh inconclusive, HTT ATP protect -13%, HTT aggregate 10% and IMPase Li inh 12%.
For O=C(NN1C(=O)c2ccccc2NC1c1ccc([N+](=O)[O-])o1)c1ccc(Br)cc1 (stereo not drawn) the results were ALDH1A1 inh 3%, HTT ATP protect 6.3µM*, HTT aggregate inconclusive and IMPase Li inh -3%.
Oc1ccc(/C(Cc2ccc3ccccc3n2)=N\Nc2ccccc2)c(O)c1 was read as ALDH1A1 inh inconclusive, HTT ATP protect -30%, HTT aggregate -3% and IMPase Li inh 2%.
For COc1cccc(CNC(=O)C2CCC(CNc3nc(=S)[nH]c4ccccc34)CC2)c1 (stereo not drawn) the results were ALDH1A1 inh -10%, HTT ATP protect -100%, HTT aggregate -24% and IMPase Li inh 10µM*.
Screening CCCCCCCC1=CC2=CC(=O)C(C)(O)C(=O)C2=CN1CCCC (stereo not drawn) returned ALDH1A1 inh -2%[13.5 µM] and HTT ATP protect 8%[10 µM].
`Cc1cc(Cl)ccc1N=c1ssnc1Cl` gave ALDH1A1 inh 1.3µM*, HPGD inh 4.5µM*, HTT ATP protect -9%, HTT aggregate -17%[9.22 µM], IMPase Li inh 4%[38.3 µM] and IMPase cell inh 3.
For CCN1CCC[C@@H]1CNC(=O)c1c(O)c(Cl)cc(Cl)c1OC the results were HTT ATP protect 9%[1.9 µM] and IMPase cell inh 1.
Screening N#CC1(c2ccc(NC(=O)c3ccccc3F)cc2)CCCC1 returned ALDH1A1 inh 5µM*, HPGD inh -30%, HTT ATP protect -32%[10 µM], HTT aggregate 0%, IMPase Li inh 8% and IMPase cell inh 5.
`O=C1CC(SC2=NCCS2)C(=O)N1c1ccc(Br)cc1` (stereo not drawn) gave ALDH1A1 inh 7.9µM*, HPGD inh -10%, HTT ATP protect 32%[10 µM], HTT aggregate -16% and IMPase Li inh 2%.
CC[C@@H](C)[C@H](NC(=O)OC(C)(C)C)c1nnc(S(=O)(=O)Cc2cc(C)ccc2C)o1 was read as ALDH1A1 inh 4%, HTT ATP protect inconclusive, HTT aggregate inconclusive and IMPase cell inh 18.
For COc1c2occc2c(OC)c2c(=O)cc(C)oc12 the results were ALDH1A1 inh 1%, HPGD inh 28µM*!, HTT ATP protect 17%, HTT aggregate 2%, IMPase Li inh -5% and IMPase cell inh 2[20.6 µM].
For Cc1ccc(S(=O)(=O)N=Nc2c(O)[nH]c3cc(O)c(C(=O)O)cc23)cc1 the results were ALDH1A1 inh 7%[13.5 µM], HPGD inh -8%, HTT ATP protect -4%[10 µM] and IMPase Li inh 2%.
Screening Cc1cc(NC(=O)CSc2nnc(N)s2)c([N+](=O)[O-])cc1C returned ALDH1A1 inh inconclusive, HTT ATP protect -23%, HTT aggregate 5% and IMPase Li inh 2%.
CCC(=O)Nc1cccc(NC(=O)c2cccc([N+](=O)[O-])c2C)c1 was read as ALDH1A1 inh -7%, HPGD inh -11%, HTT ATP protect -13%[10 µM], HTT aggregate -1% and IMPase Li inh -1%.
`O=C(CCCN1C(=O)c2ccccc2C1=O)Nc1c2c(nc3c1CCC3)CCC2` gave ALDH1A1 inh -1%, HPGD inh -13%, HTT ATP protect -8%, HTT aggregate 5%, IMPase Li inh 11µM* and IMPase cell inh 10.
C/C=C/C1=Cc2ccccc2C(C(C(=O)OC)C(=O)OC)N1C(=O)OC (stereo not drawn) was read as ALDH1A1 inh 3%, HPGD inh -2%, HTT ATP protect 0% and IMPase Li inh 2%.
c1ccc(CSc2ncnc3c2cnn3-c2ccccc2)cc1 was read as ALDH1A1 inh inconclusive, HPGD inh 25µM*, HTT ATP protect -5%[10 µM], HTT aggregate 14% and IMPase Li inh 1%.
For CCOC(=O)C(C)Oc1ccc2c(-c3cccc([N+](=O)[O-])c3)cc(=O)oc2c1 (stereo not drawn) the results were ALDH1A1 inh inconclusive, HPGD inh 35µM*, HTT ATP protect -3%[10 µM], HTT aggregate -4%, IMPase Li inh 19% and IMPase cell inh -7.
